Screening results (PubChem)
Rows were chosen to be rich in hits. Some 1.5% of all compounds tested hit in one or more screens of this group.
Efflux pump inh = antifungal efflux pump inhibition, Nile Red retention. S. cerevisiae Candida pump triplex. inhibition, % at 10 µM. 0.44% of 330,000 active;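 active means plate passing quality check with inhibition over a set limit, or well fluorescence over plate mean plus 4 SD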;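 further: Nile Red retained in pooled yeast measured as flow cytometry median fluorescence; 0% = buffer negative control and 100% = Enniatin B positive control; higher means more Nile Red kept so more efflux inhibition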
JMJD2C inh = human JMJD2C demethylase inhibition | Q9H3R0 | GST-JMJD2C(1-420) H3K9me3 demethylation, DELFIA europium | inhibition, % at 2.35 µM | 0.069% of 330,000 active | AID 2099;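 active means more than half of a compound's replicate wells show inhibition beyond 50%, single wells judged on their own value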;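 further: signal counts dimethyl H3K9 product captured on neutravidin plate; 0% = median of DMSO wells and 100% = 0.3 times that DMSO median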
Target sequence (Q9H3R0 1-420 limits assumed): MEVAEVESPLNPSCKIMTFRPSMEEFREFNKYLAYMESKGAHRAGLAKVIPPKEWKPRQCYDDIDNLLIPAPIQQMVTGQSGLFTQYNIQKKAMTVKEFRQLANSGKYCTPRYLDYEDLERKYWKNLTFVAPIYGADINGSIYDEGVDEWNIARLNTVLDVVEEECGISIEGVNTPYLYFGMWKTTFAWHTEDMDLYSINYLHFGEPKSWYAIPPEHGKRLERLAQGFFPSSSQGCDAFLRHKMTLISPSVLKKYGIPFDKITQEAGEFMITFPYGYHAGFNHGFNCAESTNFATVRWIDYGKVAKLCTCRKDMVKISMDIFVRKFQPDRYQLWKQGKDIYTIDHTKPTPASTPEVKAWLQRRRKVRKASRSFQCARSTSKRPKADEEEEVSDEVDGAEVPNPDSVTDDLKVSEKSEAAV
NALP1 yeast inh = blocks the NALP1 inflammasome reconstituted in yeast; S. cerevisiae NALP1/ASC/caspase-1 growth, X-gal OD620, 72 h; inhibition, % at 10 µM; 0.61% of 280,000 active; in the data active means inhibition mostly above about 24%, no sharp cut-off; inactive means mostly below about 32%
PolyA inhibitor = yeast polyadenylation inhibition | S. cerevisiae SKY197-pL101 polyadenylation reporter, beta-gal luminescence; efflux-impaired pdr1/pdr3 knockout yeast; score 100 = 6 SD above DMSO | 0.02% of 300,000 active | AID 1875 | activity score, % at 12 µM;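 active means lowest replicate activity score at least 50, where 100 means six control SD above control mean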;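 further: yeast exposed to compound for 9 h at 30 °C; higher score means more reporter readthrough which indicates perturbed polyadenylation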
NALP3 yeast inh = inhibitors of NALP3 inflammasome in yeast; 0.39% of 330,000 active; inhibition, % at 10 µM; AID 2825; Yeast reconstituted NLRP3/ASC/caspase-1, beta-gal luminescence, 24 h;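 active means inhibition of 50% or more; inactive means inhibition below 50%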;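 further: plate controls were induced DMSO wells for no effect and uninduced yeast grown without galactose for full effect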
HDAC3 inh = human HDAC3 inhibition | O15379 | recombinant HDAC3, fluorogenic peptide/trypsin coupled, fluorescence | inhibition, % at 8.3 µM | 0.15% of 320,000 active; in the data active means inhibition above about 26%, passing the limit was not always enough
Yeast cmpd fluor = flagged as fluorescent in efflux inhibitor counter-screen; S. cerevisiae AD/pABC3, compound fluorescence, flow cytometry; shares compounds with Efflux pump inh; fluorescence ratio to DMSO, % at 10 µM; 4% of 1,700 active;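 active means fluorescence ratio to DMSO above its plate's cutoff, the plate mean ratio plus 5 SD, cut at about 210% in these data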;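 further: unstained yeast with no Nile Red so the signal is compound autofluorescence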
Mdr1 pump inh = Candida Mdr1 efflux pump inhibition. shares compounds with Efflux pump inh. S. cerevisiae AD/CaMDR1, Nile Red efflux, flow cytometry. inhibition, % at 10 µM. 1% of 1,700 active; in the data active means inhibition above about 26%;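 further: 0% = DMSO vehicle and 100% = reference inhibitor; higher means more Nile Red retained so more efflux inhibition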
Cdr2 pump inh = Candida Cdr2 efflux pump inhibition; shares compounds with Efflux pump inh; S. cerevisiae AD/CaCDR2, Nile Red retention, flow cytometry; Nile Red retention ratio vs DMSO, % at 10 µM; 4% of 1,700 active; AID 588520; in the data active means Nile Red retention ratio vs DMSO above about 190%;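 further: higher ratio means more blocking of Cdr2 efflux of the dye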
CaCdr1 efflux inh = Candida Cdr1 efflux pump inhibition; shares compounds with Efflux pump inh; S. cerevisiae AD/CaCDR1, Nile Red efflux, flow cytometry; inhibition, % at 10 µM; 1% of 1,700 active;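 active means inhibition above the screen-wide mean plus twice its standard deviation, cut at about 32% in these data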
Starred values were filed as active, the others as inactive.

Screening Cn1cc(C(=O)C(=O)NC2CCCCC2)c2ccccc21 returned Efflux pump inh 0.3, JMJD2C inh 1.6, NALP1 yeast inh 8.3, PolyA inhibitor -25.2, NALP3 yeast inh 32.2 and HDAC3 inh -12.0.
`CCN(CC)c1ccc(/C=C2\C(=O)c3ccc(C(=O)O)cc3C2=O)cc1` gave Efflux pump inh 5.8*, JMJD2C inh 8.2, NALP1 yeast inh 31.3, HDAC3 inh 3.5, Yeast cmpd fluor 208.5*, Mdr1 pump inh 2.7, Cdr2 pump inh 667.9* and CaCdr1 efflux inh 0.0.
`Cc1nc(-c2ccc3c(c2)OCO3)cs1` gave Efflux pump inh -0.2, JMJD2C inh 9.1, NALP1 yeast inh 15.3, PolyA inhibitor 6.9, NALP3 yeast inh 15.7 and HDAC3 inh -1.7.
Screening CC(=O)Nc1ccccc1OCC(=O)NCC(F)(F)F returned Efflux pump inh 0.6*, JMJD2C inh 8.1, NALP1 yeast inh 3.1, PolyA inhibitor 3.4, NALP3 yeast inh -2.2, HDAC3 inh 3.9, Yeast cmpd fluor 107.8, Mdr1 pump inh 0.1, Cdr2 pump inh 108.0 and CaCdr1 efflux inh -0.1.
`O=C(O)c1cccc(CN2C(=O)CSC2=O)c1` gave Efflux pump inh 0.9*, JMJD2C inh 1.1, NALP1 yeast inh 24.1, PolyA inhibitor 9.5, NALP3 yeast inh 6.7, HDAC3 inh -0.1, Yeast cmpd fluor 84.4, Mdr1 pump inh 0.1, Cdr2 pump inh 86.9 and CaCdr1 efflux inh -0.2.
`CCOC(=O)C1(Cc2ccc(OC)cc2)CCN(C(=O)c2cc3ccccc3[nH]2)CC1` gave Efflux pump inh 0.5*, JMJD2C inh -8.2, NALP1 yeast inh 30.4, PolyA inhibitor 0.5, NALP3 yeast inh 15.3, HDAC3 inh -1.3, Yeast cmpd fluor 92.1, Mdr1 pump inh 0.0, Cdr2 pump inh 110.3 and CaCdr1 efflux inh -0.1.
Cc1cc2oc(=O)c(CC(=O)NCCCN(C)C)c(C)c2c2occ(C(C)(C)C)c12 was read as Efflux pump inh 0.9*, JMJD2C inh -6.0, NALP1 yeast inh 13.4, PolyA inhibitor 6.9, NALP3 yeast inh 18.9, HDAC3 inh -23.5, Yeast cmpd fluor 107.8, Mdr1 pump inh -0.2, Cdr2 pump inh 89.3 and CaCdr1 efflux inh 0.0.
`NC1=NC[C@@H](Cc2ccc(O)cc2)N1CCc1cccc2ccccc12` gave Efflux pump inh -0.1, JMJD2C inh -1.8, NALP1 yeast inh 14.7, PolyA inhibitor -22.9, NALP3 yeast inh 12.2, HDAC3 inh 6.5, Yeast cmpd fluor 93.7, Mdr1 pump inh -0.3, Cdr2 pump inh 90.9 and CaCdr1 efflux inh -0.3.
For COc1ccc(C)cc1NC(=O)CCCN1C(=O)CN(C)C1=O the results were Efflux pump inh -0.2, JMJD2C inh -6.5, NALP3 yeast inh -4.3 and HDAC3 inh 5.1.
Screening COc1ccc(NC(=O)CN2C(=O)COc3ccccc32)cc1OC returned Efflux pump inh -0.1, JMJD2C inh 2.2, NALP1 yeast inh 0.7, PolyA inhibitor -3.0, NALP3 yeast inh 26.0 and HDAC3 inh 5.6.
`COc1ccc(C(=O)Nc2nnc(SCC(=O)NC3CC3)s2)cc1` gave Efflux pump inh 0.1, JMJD2C inh 16.2, NALP1 yeast inh 1.6, PolyA inhibitor -8.0, NALP3 yeast inh 19.6 and HDAC3 inh -3.0.
For CC(=O)Nc1sc2c(c1C#N)CCC(C)C2 (centres undefined) the results were Efflux pump inh 0.1, JMJD2C inh -5.0, NALP1 yeast inh 7.4, PolyA inhibitor -22.4, NALP3 yeast inh 2.5 and HDAC3 inh 11.9.
For CCCCn1c(N)c(N(CC(C)C)C(=O)c2cc(S(=O)(=O)N3CCCCC3)ccc2C)c(=O)[nH]c1=O the results were Efflux pump inh 0.0, JMJD2C inh 3.8, PolyA inhibitor 20.7, NALP3 yeast inh 4.1 and HDAC3 inh 0.6.
For CC(O)CNc1nc2ccccc2n1CC(=O)NCC(F)(F)F (centres undefined) the results were Efflux pump inh 0.0, JMJD2C inh 1.2, NALP1 yeast inh 4.9, PolyA inhibitor 1.8, NALP3 yeast inh 13.1 and HDAC3 inh 3.5.
CCCCCCOC(=O)C[N+](C)(C)CCOC1CC2CCC1(C)C2(C)C (centres undefined) was read as Efflux pump inh 2.6*, JMJD2C inh -12.8, NALP1 yeast inh 32.4, PolyA inhibitor 0.2, NALP3 yeast inh 12.2, HDAC3 inh -2.2, Yeast cmpd fluor 107.9, Mdr1 pump inh -0.1, Cdr2 pump inh active and CaCdr1 efflux inh 0.0.
Screening Cc1ccc(C2CC(=O)c3cnc(N4CC(C)CC(C)C4)nc3C2)cc1 (centres undefined) returned NALP1 yeast inh 8.4.
Screening CCc1nc(SCC(=O)NCC2CCCO2)c2c(=O)n(C)c(=O)n(C)c2n1 (centres undefined) returned Efflux pump inh -0.1, JMJD2C inh -6.6, NALP1 yeast inh 12.4, PolyA inhibitor 6.0, NALP3 yeast inh 17.9 and HDAC3 inh 4.6.
For COc1ccc(C2C(C#N)=C(N)N(c3ccccc3C#N)C3=C2C(=O)CCC3)cc1CN1CCCC1 (centres undefined) the results were Efflux pump inh 9.6*, JMJD2C inh -8.2, NALP1 yeast inh 22.4, PolyA inhibitor -3.6, NALP3 yeast inh -10.6, HDAC3 inh 4.6, Yeast cmpd fluor 103.0, Mdr1 pump inh -0.3, Cdr2 pump inh 91.4 and CaCdr1 efflux inh 0.0.
CC(=O)Nc1ccc(S(=O)(=O)Nc2cccc(NC(=O)c3ccco3)c2)cc1 was read as Efflux pump inh 0.0, JMJD2C inh 1.6, NALP1 yeast inh 9.0, PolyA inhibitor 15.5, NALP3 yeast inh 0.6 and HDAC3 inh 0.6.
`COc1ccc(S(N)(=O)=O)cc1C(=O)OCC(=O)N1CCCC(C)C1` (centres undefined) gave Efflux pump inh 0.3, JMJD2C inh 0.0, NALP3 yeast inh 5.1 and HDAC3 inh -5.7.
Screening CCOC(=O)c1c(N)sc2c(OCC)c(Br)ccc12 returned Efflux pump inh -0.1, JMJD2C inh -3.1, NALP1 yeast inh 4.1, PolyA inhibitor -14.0, NALP3 yeast inh 24.2 and HDAC3 inh -2.2.
